# Laboratory results reported in ChEMBL document CHEMBL2218924, “A broad activity screen in support of a chemogenomic map for kinase signalling research and drug discovery” (Biochem J, 2013).
# Legend:
# [1] = target: T1, Ephrin type-A receptor 3 (Homo sapiens) (UniProt P29320); settings: at 10 µM
# T1 sequence (whole entry): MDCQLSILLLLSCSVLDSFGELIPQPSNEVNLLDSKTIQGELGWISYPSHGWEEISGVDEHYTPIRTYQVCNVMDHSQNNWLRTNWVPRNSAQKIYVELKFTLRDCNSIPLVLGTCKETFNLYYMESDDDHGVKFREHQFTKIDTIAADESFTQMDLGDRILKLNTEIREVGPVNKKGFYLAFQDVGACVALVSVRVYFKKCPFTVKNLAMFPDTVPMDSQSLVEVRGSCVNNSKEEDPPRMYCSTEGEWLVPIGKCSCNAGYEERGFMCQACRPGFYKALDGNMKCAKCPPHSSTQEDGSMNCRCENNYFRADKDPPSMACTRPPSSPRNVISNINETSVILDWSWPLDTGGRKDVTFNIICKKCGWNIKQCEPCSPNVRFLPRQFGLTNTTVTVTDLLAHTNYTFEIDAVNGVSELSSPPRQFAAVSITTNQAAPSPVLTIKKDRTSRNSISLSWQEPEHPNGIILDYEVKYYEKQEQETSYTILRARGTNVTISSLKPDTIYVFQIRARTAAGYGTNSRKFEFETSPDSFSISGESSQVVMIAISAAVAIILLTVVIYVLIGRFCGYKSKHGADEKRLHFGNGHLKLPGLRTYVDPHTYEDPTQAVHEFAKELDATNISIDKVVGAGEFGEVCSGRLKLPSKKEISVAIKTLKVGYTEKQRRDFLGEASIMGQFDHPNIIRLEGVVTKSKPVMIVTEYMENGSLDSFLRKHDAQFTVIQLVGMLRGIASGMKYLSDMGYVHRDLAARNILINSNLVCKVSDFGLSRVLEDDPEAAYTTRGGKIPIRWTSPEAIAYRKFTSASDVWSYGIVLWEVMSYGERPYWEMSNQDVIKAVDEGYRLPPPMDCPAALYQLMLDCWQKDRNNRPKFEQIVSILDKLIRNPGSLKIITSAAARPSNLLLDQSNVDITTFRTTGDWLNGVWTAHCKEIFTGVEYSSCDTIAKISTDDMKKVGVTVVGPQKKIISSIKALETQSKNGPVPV
# [2] = target: Ephrin type-A receptor 4 (Homo sapiens) (UniProt P54764); settings: at 1 µM
# Sequence of Ephrin type-A receptor 4 (Homo sapiens) (P54764 whole entry): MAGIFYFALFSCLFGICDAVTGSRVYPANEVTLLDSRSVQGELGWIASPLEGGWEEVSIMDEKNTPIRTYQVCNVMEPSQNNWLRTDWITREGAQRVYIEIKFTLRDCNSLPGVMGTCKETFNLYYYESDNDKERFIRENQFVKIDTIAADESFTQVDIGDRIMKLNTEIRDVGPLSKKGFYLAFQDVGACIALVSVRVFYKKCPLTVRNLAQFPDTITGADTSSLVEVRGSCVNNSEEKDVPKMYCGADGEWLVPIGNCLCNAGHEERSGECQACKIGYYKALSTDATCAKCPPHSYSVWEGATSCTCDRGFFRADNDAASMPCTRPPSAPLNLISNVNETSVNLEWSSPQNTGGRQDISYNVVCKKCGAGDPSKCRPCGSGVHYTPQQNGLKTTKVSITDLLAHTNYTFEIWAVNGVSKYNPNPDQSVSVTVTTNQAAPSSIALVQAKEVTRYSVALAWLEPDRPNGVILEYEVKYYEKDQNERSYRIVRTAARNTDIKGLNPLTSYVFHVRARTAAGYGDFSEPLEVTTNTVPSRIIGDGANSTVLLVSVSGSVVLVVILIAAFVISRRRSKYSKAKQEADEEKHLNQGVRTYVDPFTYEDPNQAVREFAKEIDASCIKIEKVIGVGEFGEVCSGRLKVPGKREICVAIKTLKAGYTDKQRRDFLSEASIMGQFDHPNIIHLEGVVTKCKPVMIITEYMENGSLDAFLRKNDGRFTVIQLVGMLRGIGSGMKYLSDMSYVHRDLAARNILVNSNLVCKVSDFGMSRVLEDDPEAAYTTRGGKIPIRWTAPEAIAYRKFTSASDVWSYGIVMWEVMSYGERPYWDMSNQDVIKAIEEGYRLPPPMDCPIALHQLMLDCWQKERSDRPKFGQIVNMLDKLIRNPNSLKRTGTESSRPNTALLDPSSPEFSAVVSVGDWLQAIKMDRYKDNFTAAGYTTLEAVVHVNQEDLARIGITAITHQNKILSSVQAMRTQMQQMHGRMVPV
# [3] = target: Ephrin type-A receptor 4 (Homo sapiens) (UniProt P54764); settings: at 10 µM
# [4] = target: Ephrin type-A receptor 5 (Homo sapiens) (UniProt P54756); settings: at 1 µM
# Sequence of Ephrin type-A receptor 5 (Homo sapiens) (P54756 whole entry): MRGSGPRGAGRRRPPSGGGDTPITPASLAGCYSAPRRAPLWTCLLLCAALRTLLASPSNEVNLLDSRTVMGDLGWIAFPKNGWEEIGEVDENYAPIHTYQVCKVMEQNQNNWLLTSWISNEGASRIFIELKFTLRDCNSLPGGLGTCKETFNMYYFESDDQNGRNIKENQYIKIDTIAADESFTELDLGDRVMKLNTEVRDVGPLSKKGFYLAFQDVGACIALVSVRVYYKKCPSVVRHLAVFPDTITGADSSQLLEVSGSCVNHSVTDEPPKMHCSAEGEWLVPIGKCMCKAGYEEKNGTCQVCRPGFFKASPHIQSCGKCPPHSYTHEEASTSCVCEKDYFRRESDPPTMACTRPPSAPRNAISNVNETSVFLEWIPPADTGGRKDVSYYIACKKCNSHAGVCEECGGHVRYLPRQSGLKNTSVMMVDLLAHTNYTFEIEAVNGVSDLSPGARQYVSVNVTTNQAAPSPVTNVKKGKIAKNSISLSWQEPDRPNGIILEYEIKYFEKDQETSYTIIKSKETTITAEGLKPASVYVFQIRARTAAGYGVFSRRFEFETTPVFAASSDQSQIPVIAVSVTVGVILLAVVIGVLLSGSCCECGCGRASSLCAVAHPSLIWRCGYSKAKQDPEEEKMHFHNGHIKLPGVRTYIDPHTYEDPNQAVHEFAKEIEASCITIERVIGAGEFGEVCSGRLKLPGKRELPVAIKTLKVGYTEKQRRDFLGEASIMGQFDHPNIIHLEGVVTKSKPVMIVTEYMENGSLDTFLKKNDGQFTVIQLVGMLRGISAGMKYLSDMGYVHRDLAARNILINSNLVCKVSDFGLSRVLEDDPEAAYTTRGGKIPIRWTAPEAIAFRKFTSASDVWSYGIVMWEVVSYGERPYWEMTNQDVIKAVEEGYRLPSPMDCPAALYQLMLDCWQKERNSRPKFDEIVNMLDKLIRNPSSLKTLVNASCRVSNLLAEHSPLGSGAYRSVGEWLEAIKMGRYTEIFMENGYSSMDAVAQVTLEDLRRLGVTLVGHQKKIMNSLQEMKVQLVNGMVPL
# [5] = target: Ephrin type-A receptor 5 (Homo sapiens) (UniProt P54756); settings: at 10 µM
# [6] = target: Ephrin type-A receptor 7 (Homo sapiens) (UniProt Q15375); settings: at 1 µM
# Sequence of Ephrin type-A receptor 7 (Homo sapiens) (Q15375 28-998 limits assumed): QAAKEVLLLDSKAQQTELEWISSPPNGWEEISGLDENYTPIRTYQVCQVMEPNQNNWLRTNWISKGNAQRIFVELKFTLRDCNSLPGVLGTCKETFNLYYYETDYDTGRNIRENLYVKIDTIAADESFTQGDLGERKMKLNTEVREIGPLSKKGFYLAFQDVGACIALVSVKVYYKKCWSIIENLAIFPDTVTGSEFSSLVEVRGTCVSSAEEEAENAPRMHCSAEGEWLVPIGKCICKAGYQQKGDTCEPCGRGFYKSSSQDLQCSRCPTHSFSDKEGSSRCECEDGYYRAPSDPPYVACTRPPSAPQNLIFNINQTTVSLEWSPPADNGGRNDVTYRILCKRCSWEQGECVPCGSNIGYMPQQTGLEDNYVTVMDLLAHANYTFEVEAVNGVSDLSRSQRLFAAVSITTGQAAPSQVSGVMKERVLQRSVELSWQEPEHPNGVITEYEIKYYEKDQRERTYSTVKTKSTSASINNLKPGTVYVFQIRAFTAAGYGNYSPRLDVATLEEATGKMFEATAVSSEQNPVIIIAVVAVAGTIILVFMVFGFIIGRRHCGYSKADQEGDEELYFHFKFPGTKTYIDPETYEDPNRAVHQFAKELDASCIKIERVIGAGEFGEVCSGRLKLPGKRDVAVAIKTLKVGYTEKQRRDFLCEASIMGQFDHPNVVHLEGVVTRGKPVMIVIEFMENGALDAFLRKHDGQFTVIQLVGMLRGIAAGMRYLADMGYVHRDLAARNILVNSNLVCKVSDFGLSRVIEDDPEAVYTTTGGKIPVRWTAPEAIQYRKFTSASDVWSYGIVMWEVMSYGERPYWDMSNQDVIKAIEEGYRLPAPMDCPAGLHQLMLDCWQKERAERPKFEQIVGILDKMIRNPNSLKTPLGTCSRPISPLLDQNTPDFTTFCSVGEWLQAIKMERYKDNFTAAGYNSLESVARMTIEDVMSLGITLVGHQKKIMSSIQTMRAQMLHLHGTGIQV
# [7] = target: Ephrin type-A receptor 7 (Homo sapiens) (UniProt Q15375); settings: at 10 µM
# [8] = target: T2, Ephrin type-A receptor 8 (Homo sapiens) (UniProt P29322); settings: at 1 µM
# T2 sequence (whole entry): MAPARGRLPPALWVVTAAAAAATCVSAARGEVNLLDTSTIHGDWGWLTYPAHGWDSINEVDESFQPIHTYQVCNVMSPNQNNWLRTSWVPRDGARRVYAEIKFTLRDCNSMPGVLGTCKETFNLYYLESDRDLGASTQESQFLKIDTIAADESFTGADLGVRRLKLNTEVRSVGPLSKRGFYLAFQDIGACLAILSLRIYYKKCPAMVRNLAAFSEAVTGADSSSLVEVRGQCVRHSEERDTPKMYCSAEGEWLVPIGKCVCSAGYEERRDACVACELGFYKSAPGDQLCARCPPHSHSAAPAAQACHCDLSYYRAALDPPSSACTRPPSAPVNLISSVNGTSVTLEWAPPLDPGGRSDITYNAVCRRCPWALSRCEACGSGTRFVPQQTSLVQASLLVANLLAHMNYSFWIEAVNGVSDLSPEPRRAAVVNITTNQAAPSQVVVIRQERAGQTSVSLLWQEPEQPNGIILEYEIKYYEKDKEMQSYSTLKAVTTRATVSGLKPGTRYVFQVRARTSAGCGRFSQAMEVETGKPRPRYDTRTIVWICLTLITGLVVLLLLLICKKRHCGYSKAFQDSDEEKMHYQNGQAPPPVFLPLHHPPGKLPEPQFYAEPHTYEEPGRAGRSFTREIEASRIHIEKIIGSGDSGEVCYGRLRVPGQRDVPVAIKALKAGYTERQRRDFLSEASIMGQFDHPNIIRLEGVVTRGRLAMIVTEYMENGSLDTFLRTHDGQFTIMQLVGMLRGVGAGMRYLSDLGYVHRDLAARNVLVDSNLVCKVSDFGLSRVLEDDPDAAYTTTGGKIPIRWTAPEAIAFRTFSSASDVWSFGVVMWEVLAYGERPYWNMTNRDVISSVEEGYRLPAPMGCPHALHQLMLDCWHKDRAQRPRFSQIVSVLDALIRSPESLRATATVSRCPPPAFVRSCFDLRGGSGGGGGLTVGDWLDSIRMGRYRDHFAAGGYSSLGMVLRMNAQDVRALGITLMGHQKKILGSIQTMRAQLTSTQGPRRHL
# [9] = target: T2, Ephrin type-A receptor 8 (Homo sapiens); settings: at 10 µM
# [10] = target: T3, Ephrin type-B receptor 1 (Homo sapiens) (UniProt P54762); settings: at 1 µM
# T3 sequence (whole entry): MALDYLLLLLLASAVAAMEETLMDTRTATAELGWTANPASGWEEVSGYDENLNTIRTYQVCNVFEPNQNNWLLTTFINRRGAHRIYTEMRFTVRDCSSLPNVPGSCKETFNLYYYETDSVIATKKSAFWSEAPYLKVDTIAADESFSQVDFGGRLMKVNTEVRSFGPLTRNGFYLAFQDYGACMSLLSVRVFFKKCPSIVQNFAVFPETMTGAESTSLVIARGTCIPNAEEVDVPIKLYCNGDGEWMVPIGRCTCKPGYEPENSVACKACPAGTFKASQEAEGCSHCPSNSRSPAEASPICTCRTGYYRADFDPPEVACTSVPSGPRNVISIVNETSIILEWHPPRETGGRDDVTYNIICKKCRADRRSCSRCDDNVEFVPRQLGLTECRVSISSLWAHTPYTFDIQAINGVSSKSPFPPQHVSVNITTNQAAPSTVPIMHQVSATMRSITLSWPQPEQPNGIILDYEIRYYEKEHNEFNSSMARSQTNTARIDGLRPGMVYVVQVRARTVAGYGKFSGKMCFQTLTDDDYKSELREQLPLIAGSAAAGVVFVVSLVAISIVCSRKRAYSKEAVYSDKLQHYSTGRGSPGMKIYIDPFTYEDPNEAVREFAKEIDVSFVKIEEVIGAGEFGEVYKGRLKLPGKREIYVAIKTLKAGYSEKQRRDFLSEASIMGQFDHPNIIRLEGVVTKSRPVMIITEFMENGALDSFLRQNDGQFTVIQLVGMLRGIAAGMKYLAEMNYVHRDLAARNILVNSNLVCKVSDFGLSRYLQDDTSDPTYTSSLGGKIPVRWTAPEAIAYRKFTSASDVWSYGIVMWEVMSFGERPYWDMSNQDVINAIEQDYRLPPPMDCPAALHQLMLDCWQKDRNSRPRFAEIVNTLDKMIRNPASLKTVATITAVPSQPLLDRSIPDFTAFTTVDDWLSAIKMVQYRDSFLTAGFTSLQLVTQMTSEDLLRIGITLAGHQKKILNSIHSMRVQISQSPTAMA
# [11] = target: T3, Ephrin type-B receptor 1 (Homo sapiens); settings: at 10 µM
# [12] = target: T4, Ephrin type-B receptor 3 (Homo sapiens) (UniProt P54753); settings: at 10 µM
# T4 sequence (whole entry): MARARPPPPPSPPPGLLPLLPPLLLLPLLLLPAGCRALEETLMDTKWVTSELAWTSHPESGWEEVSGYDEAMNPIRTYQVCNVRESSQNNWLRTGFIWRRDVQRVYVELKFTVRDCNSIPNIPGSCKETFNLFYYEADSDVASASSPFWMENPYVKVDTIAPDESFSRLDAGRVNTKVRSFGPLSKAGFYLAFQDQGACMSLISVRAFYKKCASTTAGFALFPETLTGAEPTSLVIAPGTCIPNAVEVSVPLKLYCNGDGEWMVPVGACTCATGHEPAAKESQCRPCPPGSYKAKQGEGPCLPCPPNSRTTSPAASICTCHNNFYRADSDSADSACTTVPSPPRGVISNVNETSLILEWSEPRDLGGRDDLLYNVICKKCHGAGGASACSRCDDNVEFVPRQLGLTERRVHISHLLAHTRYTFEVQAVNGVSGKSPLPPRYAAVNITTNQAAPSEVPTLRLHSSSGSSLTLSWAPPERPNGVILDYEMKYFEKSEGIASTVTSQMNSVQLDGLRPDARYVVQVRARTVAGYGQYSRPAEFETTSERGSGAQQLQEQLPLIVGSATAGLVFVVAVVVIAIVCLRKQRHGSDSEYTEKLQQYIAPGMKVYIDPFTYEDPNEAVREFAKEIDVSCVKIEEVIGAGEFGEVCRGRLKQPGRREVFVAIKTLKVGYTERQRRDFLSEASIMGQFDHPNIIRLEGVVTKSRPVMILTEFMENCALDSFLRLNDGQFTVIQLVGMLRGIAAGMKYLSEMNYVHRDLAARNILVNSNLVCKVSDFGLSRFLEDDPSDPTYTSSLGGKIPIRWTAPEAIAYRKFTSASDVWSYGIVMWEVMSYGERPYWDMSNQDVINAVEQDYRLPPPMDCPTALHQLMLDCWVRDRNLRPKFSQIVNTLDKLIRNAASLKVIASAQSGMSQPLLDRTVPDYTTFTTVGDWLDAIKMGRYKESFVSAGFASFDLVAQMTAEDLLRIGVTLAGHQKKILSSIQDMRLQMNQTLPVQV
# [13] = target: T5, Ephrin type-B receptor 4 (Homo sapiens) (UniProt P54760); settings: at 1 µM
# T5 sequence (whole entry): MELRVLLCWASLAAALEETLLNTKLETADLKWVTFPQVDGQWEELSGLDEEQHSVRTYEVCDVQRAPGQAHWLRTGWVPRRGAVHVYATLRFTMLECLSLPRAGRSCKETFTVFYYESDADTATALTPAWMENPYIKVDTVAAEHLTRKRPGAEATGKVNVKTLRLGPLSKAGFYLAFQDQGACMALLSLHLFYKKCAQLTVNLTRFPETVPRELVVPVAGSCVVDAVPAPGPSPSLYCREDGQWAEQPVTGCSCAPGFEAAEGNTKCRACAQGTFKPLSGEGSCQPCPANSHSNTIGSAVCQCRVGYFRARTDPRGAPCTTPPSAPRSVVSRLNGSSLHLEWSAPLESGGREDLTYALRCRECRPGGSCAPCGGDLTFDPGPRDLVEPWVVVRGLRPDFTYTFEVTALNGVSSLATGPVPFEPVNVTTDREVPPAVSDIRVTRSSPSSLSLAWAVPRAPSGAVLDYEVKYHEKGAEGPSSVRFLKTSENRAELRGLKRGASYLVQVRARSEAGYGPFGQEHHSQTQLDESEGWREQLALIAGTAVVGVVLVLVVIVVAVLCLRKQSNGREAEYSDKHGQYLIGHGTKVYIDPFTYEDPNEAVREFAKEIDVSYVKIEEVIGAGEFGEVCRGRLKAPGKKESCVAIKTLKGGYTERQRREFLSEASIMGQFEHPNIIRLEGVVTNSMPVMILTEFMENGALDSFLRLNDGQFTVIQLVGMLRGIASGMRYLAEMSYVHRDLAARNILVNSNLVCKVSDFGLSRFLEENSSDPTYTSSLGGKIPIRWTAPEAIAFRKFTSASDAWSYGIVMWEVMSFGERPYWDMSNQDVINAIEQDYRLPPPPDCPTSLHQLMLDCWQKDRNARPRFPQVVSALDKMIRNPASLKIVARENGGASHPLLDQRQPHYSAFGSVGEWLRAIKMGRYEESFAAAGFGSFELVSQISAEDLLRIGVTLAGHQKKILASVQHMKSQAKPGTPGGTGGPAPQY
# [14] = target: T5, Ephrin type-B receptor 4 (Homo sapiens); settings: at 10 µM
# [15] = target: Receptor tyrosine-protein kinase erbB-4 (Homo sapiens) (UniProt Q15303); settings: at 1 µM
# Sequence of Receptor tyrosine-protein kinase erbB-4 (Homo sapiens) (Q15303 whole entry): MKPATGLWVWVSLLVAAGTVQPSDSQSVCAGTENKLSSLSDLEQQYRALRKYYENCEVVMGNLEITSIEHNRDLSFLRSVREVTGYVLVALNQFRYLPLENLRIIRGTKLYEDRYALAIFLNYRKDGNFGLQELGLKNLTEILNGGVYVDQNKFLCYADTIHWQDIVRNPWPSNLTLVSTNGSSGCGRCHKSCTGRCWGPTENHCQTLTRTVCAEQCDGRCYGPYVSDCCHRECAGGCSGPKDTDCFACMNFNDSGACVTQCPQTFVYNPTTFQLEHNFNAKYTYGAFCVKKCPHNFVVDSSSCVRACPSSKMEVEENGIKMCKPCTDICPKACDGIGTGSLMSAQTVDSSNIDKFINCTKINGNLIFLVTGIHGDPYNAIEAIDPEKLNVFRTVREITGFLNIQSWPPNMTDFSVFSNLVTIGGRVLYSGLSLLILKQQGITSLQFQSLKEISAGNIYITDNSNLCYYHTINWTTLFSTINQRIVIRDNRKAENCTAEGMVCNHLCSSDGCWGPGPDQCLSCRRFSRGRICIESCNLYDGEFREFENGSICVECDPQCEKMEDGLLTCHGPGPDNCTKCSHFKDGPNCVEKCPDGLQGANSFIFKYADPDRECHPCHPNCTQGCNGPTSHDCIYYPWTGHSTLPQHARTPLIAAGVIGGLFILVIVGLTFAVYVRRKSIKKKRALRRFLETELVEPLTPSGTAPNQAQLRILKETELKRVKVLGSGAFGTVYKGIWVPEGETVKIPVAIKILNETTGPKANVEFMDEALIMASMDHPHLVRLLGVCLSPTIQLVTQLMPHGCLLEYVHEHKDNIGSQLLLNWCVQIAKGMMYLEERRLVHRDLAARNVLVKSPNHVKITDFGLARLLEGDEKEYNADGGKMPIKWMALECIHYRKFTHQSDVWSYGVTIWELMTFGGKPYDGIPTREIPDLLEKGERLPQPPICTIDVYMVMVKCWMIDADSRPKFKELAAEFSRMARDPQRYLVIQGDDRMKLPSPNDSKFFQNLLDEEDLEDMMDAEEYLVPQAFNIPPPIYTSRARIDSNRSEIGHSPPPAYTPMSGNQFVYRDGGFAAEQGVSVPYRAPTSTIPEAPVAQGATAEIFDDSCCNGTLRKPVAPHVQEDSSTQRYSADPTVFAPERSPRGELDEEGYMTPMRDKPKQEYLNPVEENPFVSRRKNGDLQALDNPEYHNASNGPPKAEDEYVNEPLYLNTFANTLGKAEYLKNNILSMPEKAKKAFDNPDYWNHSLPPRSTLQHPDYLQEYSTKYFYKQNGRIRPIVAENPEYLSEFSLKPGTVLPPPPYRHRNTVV
# [16] = target: Receptor tyrosine-protein kinase erbB-4 (Homo sapiens) (UniProt Q15303); settings: at 10 µM
# [17] = target: Focal adhesion kinase 1 (Homo sapiens) (UniProt Q05397); settings: at 1 µM
compound,measurement,setting,value
COc1cc2ncnc(Nc3cccc(Cl)c3)c2cc1OC,residual activity,[1],42%
same,residual activity,[2],103%
same,residual activity,[3],57%
same,residual activity,[4],77%
same,residual activity,[5],27%
same,residual activity,[6],73%
same,residual activity,[7],22%
same,residual activity,[8],85%
same,residual activity,[9],35%
same,residual activity,[10],84%
same,residual activity,[11],24%
same,residual activity,[12],121%
same,residual activity,[13],45%
same,residual activity,[14],5%
same,residual activity,[15],35%
same,residual activity,[16],4%
same,residual activity,[17],146%
